Records with an inconclusive call do not appear. The source holds several records for some structures; these can differ, active in one and inactive in another. The source made the active and inactive calls. The calls were made as follows, unless noted: active = hit-call score of the fitted dose curve at least 0.9, where 1 is the maximum; inconclusive = response in the unintended direction; inactive = score below 0.9.

Read-out in one experiment: solute carrier (SLC22A6), SLC22A6 (gene 9356)
Kind of experiment: LTEA_HepaRG_SLC22A6: Life Technologies and Expression Analysis (LTEA) Assay for solute carrier (SLC22A6) using HepaRG (AID 2283653; active = hit-call score of the fitted dose curve at least 0.9, where 1 is the maximum; inactive = score below 0.9). The conditions noted are these: mRNA level, 48 h; actives raise or lower the signal. The gist of the method: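 Differentiated human HepaRG cells were exposed for 48 h in serum-free induction medium to eight concentrations (top 100 uM, half-log steps, 0.5% DMSO), in duplicate. SLC22A6 mRNA was quantified by qRT-PCR, normalised to ACTB, GAPDH and POLR2A, and fitted bidirectionally against DMSO.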
In the case of `N#CSCSc1nc2ccccc2s1`, the outcome was inactive.
The same measure, in the same setting: with `O=C(O)c1ccccc1` the entry was “inactive”; with `S=C([S-])NCCNC(=S)[S-].[Mn+2]`, “inactive”; with `S=C(S)NCCNC(=S)S.[Mn+2].[S-]C([S-])=NCCN=C([S-])[S-].[Zn+2]`, “inactive”.
Consider `COCCO`, for which the call was inactive.
Consider `CCCCOCCOCCOCc1cc2c(cc1CCC)OCO2`, for which the compound was classed as inactive.

System in another experiment: not listed separately
Kind of experiment: Tanguay_ZF_120hpf_SWIM_legacy: (Legacy) Oregon State University Tanguay Lab 120 Hour Post-fertilization zebrafish Assay for Swim Bladder Malformation (AID 2283654).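 Also: swim bladder malformation in each larva scored yes or no under brightfield.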
Details: not given
The method in brief: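 Embryos lacking chorions were exposed individually and statically to test chemical from 6 to 120 hpf at 28C, with 0.64% DMSO as vehicle. At 120 hpf, swim bladder malformation was recorded as present or absent by brightfield microscopy.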
As to `CCN(CC)C(=O)c1cccc(C)c1`, the result was inactive.
Take `N#CSCSc1nc2ccccc2s1`: the compound was classed as inactive.
`O=C(c1ccccc1)C1CCCCC1`: the outcome was inactive.
Turning to `CCNc1nc(N)nc(Cl)n1`, the outcome was inactive.
Consider `CC(C)(c1ccc(O)cc1)c1ccc(O)cc1`, for which the AC50 (as a rule, the concentration giving half of the maximal activity seen) is 37.5 µM (active) and the compound was called inactive.
`CCCN(CCC)c1c([N+](=O)[O-])cc(C(F)(F)F)c(N)c1[N+](=O)[O-]`: the result was inactive.
As for `CCOC(=O)NCCOc1ccc(Oc2ccccc2)cc1`, the result was inactive.
The same measure, in the same setting: under `CCCCOC(=O)C(C)Oc1ccc(Oc2ccc(C(F)(F)F)cn2)cc1` (centres undefined) stands “inactive”; under `Cc1nn(C)c(Oc2ccccc2)c1C=NOCc1ccc(C(=O)OC(C)(C)C)cc1`, “inactive”; under `C#CCOC(=O)[C@@H](C)Oc1ccc(Oc2ncc(Cl)cc2F)cc1`, “inactive”.
Still for that read-out and setting: under `CC1(C)C(C=C(Cl)Cl)C1C(=O)OCc1cccc(Oc2ccccc2)c1` (centres undefined) stands “inactive”.
Take `CCCCCOC(=O)COc1cc(N2C(=O)C3=C(CCCC3)C2=O)c(F)cc1Cl`: the compound was classed as inactive.
As to `CCC(C)OC(=O)N1CCCCC1CCO` (centres undefined), the call was inactive.
Turning to `O=C(O)c1ccccc1`, the compound was classed as inactive.
For `CC(C)CCCCCCc1ccc(O)cc1`, the compound was classed as inactive.
Still for that read-out and setting: under `S=C([S-])NCCNC(=S)[S-].[Mn+2]` stands “inactive”.
On to `S=C(S)NCCNC(=S)S.[Mn+2].[S-]C([S-])=NCCN=C([S-])[S-].[Zn+2]`, for which the result was inactive.

(Values after PubChem BioAssay (EPA / NIEHS).)
